# Assay outcomes as filed in PubChem BioAssay.
# HIV RNase H inh = inhibitors of HIV-1 reverse transcriptase RNase H. RT-RNase H RNA/DNA duplex cleavage, fluorescence. P04585. 65,000 tested, 1.9% active. inhibition, % at 10 µM; in the data active = inhibition above about 50%
# RmlCD inh mix = RmlC/RmlD inhibition, mixture screen. inhibition, % at 5.5 µM. RmlC/RmlD coupled enzyme inhibition, 384-well mixture HTS. AID 1532. 110,000 tested, 0.39% active; in the data active = inhibition above about 30%, passing the limit was not always enough; inconclusive = no clear call, values can overlap the other calls
# Starred values were filed as active, the others as inactive; i = inactive; ? = inconclusive; . = no result given; + = active, no number. The full list was thinned out, with hits kept by preference.
SMILES,HIV RNase H inh,RmlCD inh mix
N=c1c(C(=O)NCc2ccc(F)cc2)cc2c(=O)n3ccccc3nc2n1CCCN1CCOCC1,-19.0,30.7*
CCc1nnc(NC(=O)CSc2nnc(-c3ccoc3C)n2CC(C)C)s1,3.9,-9.3
CCc1nnc(NC(=O)C2Cc3ccccc3CN2S(=O)(=O)c2cccs2)s1 (configuration not stated),50.5*,0.1
COc1ccc(C2C(C(C)=O)=C(C)N=c3s/c(=C\c4ccc5c(c4)OCO5)c(=O)n32)c(OC)c1 (configuration not stated),58.0*,11.9
COCCCn1c(=N)c(C(=O)NCC2CCCO2)cc2c(=O)n3ccccc3nc21 (configuration not stated),-0.1,69.4*
CC(=O)Nc1ccc(S(=O)(=O)NC2(C(F)(F)F)NC(=O)N(C3CCCCC3)C2=O)cc1 (configuration not stated),.,-10.3
CN1Cc2cc(C(=O)c3cc(Cl)cc(CSc4ncccn4)c3O)cnc2NC1=O,59.2*,-1.5
CN(C(=O)NC(=O)C1=C(N2CCOCC2)/C(=C/c2ccccc2)CC1)S(C)(=O)=O,-11.8,135.2*
C=CCn1c(Cc2cccs2)nnc1SCC(=O)Nc1ccc(OC)cc1,-28.9,7.9
Cc1cccc(NC(=O)c2ccccc2[N+](=O)[O-])n1,.,-0.6
COc1ccc(OCCOC(=O)c2ccc(-n3cnnn3)cc2)cc1,.,-6.7
COc1ccc(NC(=O)c2cc(C(C)C)on2)cc1OC,-2.7,13.0
Clc1ccccc1-c1nnc2sc(-c3ccncc3)nn12,-63.2,3.1
O=S(=O)(Cc1ccccc1)c1ccccc1-c1nnc(-c2ccccc2)o1,.,-13.3
Cc1cccc(C)c1NC(=O)CSc1nc(-c2ccco2)cc(C(F)(F)F)n1,.,-29.5
Cc1ccc(C)c(NC(=S)NCCc2ccc(S(N)(=O)=O)cc2)c1,.,-7.7
COc1ccc(C2C(C#N)=C3NC(=O)c4c(sc5c4CCCCC5)N3C3=C2C(=O)CC(C)(C)C3)cc1 (configuration not stated),.,4.5
Cc1cnc(NC(=O)c2c(O)c3cccc4c3n(c2=O)CCC4)s1,-6.2,3.2
Cc1[nH]c2ccccc2c1C(=O)CSc1nc2cc(S(=O)(=O)N3CCCCC3)ccc2o1,36.1,0.8
COC(=O)c1ccc(CSc2ncnc3c2sc2nc(N4CCOCC4)c4c(c23)CCCC4)o1,82.9*,-42.5
Cc1ccc(-c2nc3cccnc3o2)cc1NC(=O)COc1ccc(Cl)cc1C,53.0*,-33.2
CC(=O)c1ccc(C(=O)Nc2nnc(-c3ccc(Cl)cc3)o2)cc1,14.0,-11.3
Cc1nn(Cc2ccc(Cl)cc2)c(C)c1NC(=O)c1cc(-c2ccco2)on1,-43.5,.
c1ccc(Cc2nnc3sc(-c4cccnc4)nn23)cc1,2.5,-8.0
COc1ccc(Nc2ccccc2)c(C)c1,-10.7,9.2
SMILES,HIV RNase H inh,RmlCD inh mix
CN1C(=O)N(C)C(=O)C2(Sc3ccccc3C2=O)C1=O,-5.7,+
CC(C)C1Cc2c(C#N)c(N)sc(=S)c2CO1 (configuration not stated),21.1,-5.9
O=C(CN1CCCCCC1)NCCc1ccc(F)cc1,0.0,.
Cc1cccc(OCC(=O)N2CCC(N3CCCCCC3)CC2)c1,4.8,8.7
Cc1cc(NC(=O)c2cc(C3CC3)on2)n(-c2ccccc2)n1,-1.8,14.1
COc1ccc(CCCNC(=O)CC#N)cc1OC,-0.6,8.0
O=C(Nc1cccc(Cl)c1)Nc1cccc(Cl)c1,.,-14.2
Cc1ccc(-n2c(N)c(C(N)=O)sc2=S)c(C)c1,65.3*,.
Cc1ccc(-c2nn3c(C)nnc3s2)cc1NC(=O)c1ccc(-c2ccc(Cl)cc2Cl)o1,60.3*,-19.4
CCOc1ccccc1C(=O)Nc1ccc(-c2nnc(-c3ccc(C)cc3)o2)cc1,-14.2,.
CCOC(=O)c1sc(=S)n(-c2cc(F)ccc2F)c1N,72.0*,-9.4
COc1cc(C2C(C#N)=C(N)Oc3cc(O)ccc32)cc2c1OCO2 (configuration not stated),-46.0,-14.8
CCOc1cccc(-c2nnc3sc(C4CCCCC4)nn23)c1,59.1*,-9.5
O=C(O)c1ccc2c(c1)C(=O)N(C(Cc1ccccc1)C(=O)O)C2=O (configuration not stated),-7.0,7.7
N#Cc1cc2c(=O)n3ccccc3nc2n(CCCN2CCOCC2)c1=O,-13.8,79.1*
O/N=C/c1cc(Br)ccc1OCc1cccc(F)c1,.,4.5
CCN1CCN(c2cc(C)c3cc(NC(=O)c4ccc5c(c4)OCO5)ccc3n2)CC1,-8.3,-16.1
COC(=O)c1ccc(CSc2nc3c(cnn3-c3ccc(F)cc3)c(=O)[nH]2)o1,6.7,-10.1
C=CC(=C)CC(NC)c1ccccc1 (configuration not stated),50.6*,-15.7
CN1CCN(Cc2c(O)c(Cl)cc3c(-c4ccccc4)cc(=O)oc23)CC1,7.2,-9.5
C=CCn1c(=N)c(C(=O)NCCCOC)cc2c(=O)n3cc(C)ccc3nc21,-1.9,.
O=C(COC(=O)C1(c2ccccc2F)CCCC1)N1CCN(C(=O)c2ccco2)CC1,-4.5,-4.4
O=C(NCc1ccccn1)c1c(O)c2cccc3c2n(c1=O)CC3,4.4,.
O=C(c1ccc(=O)oc1)N1CCOCC1,1.8,.
O=C(Nc1ccc2c(c1)nc1n2CCN(Cc2ccccc2)C1)NC1CCCCC1,.,24.0
SMILES,HIV RNase H inh,RmlCD inh mix
CCn1c(CSc2nc3ccccc3s2)nnc1SCC(=O)c1ccc(O)c(O)c1,.,-5.6
CCOC(=O)CSc1nc2cc(C)cc(C)c2cc1C#N,10.2,7.3
CCCCCn1c(=O)c(C(=O)Nc2ccncc2)c(O)c2ccccc21,82.5*,.
CCCCCCn1c(O)c(C=NC2CCCCC2N)c(=O)[nH]c1=O (configuration not stated),50.9*,-21.1
Cc1cc(Cl)ccc1OC(C)c1nnc(N)s1 (configuration not stated),.,5.1
Cc1nc(NC(=O)c2ccccc2)sc1-c1csc(NCc2ccco2)n1,24.4,-24.8
CCN1CCCC1CNC(=O)CSc1cc(=O)n(C)c2cc(Cl)ccc12 (configuration not stated),-23.4,16.6
OCCn1c(CSc2nc3ccccc3n2CCO)nc2ccccc21,-6.0,10.1
CCN1CCN(C(c2cccc(OC)c2)c2sc3nc(C)nn3c2O)CC1 (configuration not stated),-27.5,.
CCOC(=O)NC1(Nc2ccc(Cl)cn2)Oc2ccccc2O1,57.3*,6.0
C=CCn1c(SCC(=O)NC(=O)NC2CCCC2)nnc1C1CCCCC1,-3.6,3.6
Cc1c(C)c2cc(Cl)c(O)c(CN3CCN(C)CC3)c2oc1=O,3.3,97.3*
O=C(c1ccco1)N1CCN(C(c2ccccc2)c2nnnn2C2CCCC2)CC1 (configuration not stated),.,-14.0
COc1cc(-c2nnc(SCc3cc(=O)oc4cc(O)c(O)cc34)o2)cc(OC)c1OC,.,-2.7
COCCn1c(=N)c(C(=O)NCCc2ccc(OC)cc2)cc2c(=O)n3cccc(C)c3nc21,-24.4,9.0
CCOc1ccccc1N1Cc2cc(C)c(C)cc2C1,52.7*,5.5
C=CCn1c(=N)c(C(=O)NCCCOC)cc2c(=O)n3cccc(C)c3nc21,-25.1,50.1*
NC(=O)c1c(NC(=O)c2cccs2)sc2c1CCCCCC2,57.3*,-1.8
Cc1ccc(/C=c2\sc3nc(-c4ccccc4Br)nn3c2=O)o1,50.7*,.
O=C1CCc2cc(S(=O)(=O)N3CCN(c4ccccc4F)CC3)ccc2N1,.,-8.4
Cn1c(=O)c2c(SCC(=O)N3CCCc4ccccc43)nc(CC(C)(C)C)nc2n(C)c1=O,-17.5,.
COC(=O)CSc1nc(C)c(Oc2ccccc2)c(=O)[nH]1,-10.7,0.9
CCOC(=O)N1CCN(c2ncnc3c2cnn3-c2ccc(Cl)cc2)CC1,69.3*,-11.0
COCCNC(=O)C1Nc2ccc(C(F)(F)F)cc2C2C=CCC12 (configuration not stated),.,4.5
